# Assay outcomes as filed in PubChem BioAssay.
# Pf Dd2 growth: inhibitors of Plasmodium falciparum Dd2 growth. P. falciparum Dd2 growth, SYBR Green, 72 h; hits give low values. activity change, % at 10 µM. hit rate 2.3% among 94,000; in the data active = activity change below about -80%
# T cruzi growth: inhibitors of T. cruzi proliferation | T. cruzi beta-gal in NIH3T3, GalScreen luminescence, 90 h | inhibition, % at 8.34 µM | AID 624255 | hit rate 5.9% among 77,000;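 active = mean inhibition above about 93%, with at least 55% of replicates each passing it, limit read from the data, passing the limit was not always enough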
# C diff growth: inhibitors of Clostridium difficile growth; Clostridium difficile clinical isolate growth, OD600, 24 h; hits give low values; growth activity, negative = inhibition, % at 16 µg/mL (by protocol); hit rate 0.25% among 86,000; AID 1259249;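 active = mean growth activity at or below -80% and every replicate also at or below -80%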;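 also: 0% = DMSO wells and -100% = levofloxacin 16 µg/mL wells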
# Numbers without * were called inactive; nt = no result given; ! = not confirmed by another sample. Only some compounds are listed: those with a hit (about 6.7% of all), similar ones and a draw of the others.
SMILES,Pf Dd2 growth,T cruzi growth,C diff growth
COc1ccc(S(=O)(=O)N(C)C[C@H]2OCc3ccccc3-c3c(n(C)c4ccccc34)C(=O)N([C@@H](C)CO)C[C@@H]2C)cc1,-86*,60,nt
COc1ccc2c3c([nH]c2c1)[C@H](CO)N(Cc1ccccc1Cl)CC31CCN(C(C)=O)CC1,-89*,nt,8
C[C@@H]1CN([C@@H](C)CO)C(=O)c2cc(NC(=O)CCC(F)(F)F)ccc2O[C@@H](C)CCCCO[C@@H]1CN(C)S(=O)(=O)c1ccc(Cl)cc1,-86*,39,-7
N#C[C@@H]1[C@H](c2ccccc2C2=CCCC2)[C@H](CO)N1C(=O)NC1CCCC1,-47,nt,10
COc1ccc(NC(=O)N(C)C[C@H]2OCCCC[C@H](C)Oc3ccc(NC(=O)Cc4ccccc4)cc3C(=O)N([C@H](C)CO)C[C@H]2C)cc1,-87*,-4,0
Cc1noc(C)c1S(=O)(=O)N(C)C[C@@H]1OCCCC[C@@H](C)Oc2ccc(NC(=O)c3ccccc3)cc2C(=O)N([C@@H](C)CO)C[C@H]1C,-31,23,4
COc1ccc(NC(=O)Nc2ccc3c(c2)C(=O)N([C@@H](C)CO)C[C@@H](C)[C@@H](CN(C)C(=O)Nc2ccc(C(F)(F)F)cc2)O3)cc1,-42,-160,nt
O=C(C[C@@H]1CC[C@@H]2[C@H](COC[C@@H](O)CN2C(=O)Nc2cccc(F)c2)O1)NCCCN1CCOCC1,0,-27,nt
C[C@H]1CN([C@@H](C)CO)S(=O)(=O)c2ccc(-c3ccccc3)cc2O[C@@H]1CN(C)Cc1ccccn1,-53,14,-5
COc1ccc(C#Cc2cccc(-c3nc(C(=O)N[C@@H]4CCN(Cc5ccccc5)C4)cc4c3[C@@H](CCO)N(S(=O)C(C)(C)C)C4)c2)cc1OC (some centres undefined),-88*,nt,-2
C[C@@H]1CCCCO[C@@H](CN(C)C(=O)Nc2ccc(C(F)(F)F)cc2)[C@H](C)CN([C@@H](C)CO)C(=O)c2cc(NC(=O)Nc3ccc4c(c3)OCO4)ccc2O1,15,112*,-3
N#C[C@H]1[C@@H](c2ccc(C3=CCCC3)cc2)[C@@H](CO)N1S(=O)(=O)c1ccccc1,-24,61,7
CC(C)NC(=O)N(C)C[C@@H]1Oc2ncc(C#CCc3ccccc3)cc2C(=O)N([C@@H](C)CO)C[C@@H]1C,-25,26,2
C[C@@H]1CN([C@@H](C)CO)C(=O)Cc2cc(NC(=O)Cn3cnnn3)ccc2O[C@H]1CN(C)Cc1ccc(-c2ccccc2)cc1,-9,48,-5
C[C@@H]1CCCCO[C@H](CN(C)C(=O)Nc2ccc(F)cc2)[C@@H](C)CN([C@@H](C)CO)C(=O)c2cc(NC(=O)Cc3ccccc3)ccc2O1,-61,94,0
C[C@H]1CCCCO[C@H](CN(C)S(=O)(=O)c2ccc(Cl)cc2)[C@@H](C)CN([C@@H](C)CO)C(=O)c2cc(NC(=O)c3ccccc3)ccc2O1,-81*,97,8
COCC#Cc1cnc2c(c1)C(=O)N([C@@H](C)CO)C[C@@H](C)[C@@H](CN(C)Cc1ccccc1F)O2,5,-11,0
CCS(=O)(=O)N1CCCCN2[C@H](CO)[C@@H](c3ccc(C#Cc4ccccn4)cc3)[C@@H]2C1,9,86,-9
O=C(Nc1ccccc1)N1CCCCN2[C@H](CO)[C@H](c3ccc(C#Cc4ccccc4)cc3)[C@@H]2C1,-77,60,-24
CC(C)NC(=O)N1[C@H](C#N)[C@@H](c2ccccc2-c2ccc(F)cc2)[C@@H]1CO,-38,nt,1
COc1ccccc1NC(=O)N(C)C[C@@H]1Oc2ncc(C#CCC(C)C)cc2C(=O)N([C@H](C)CO)C[C@@H]1C,-10,74,5
Cc1noc(C)c1NC(=O)Nc1ccc2c(c1)C(=O)N([C@H](C)CO)C[C@@H](C)[C@@H](CN(C)C(=O)Nc1ccc(C(F)(F)F)cc1)OCCCC[C@@H](C)O2,-87*,50,7
COc1ccc2c3c([nH]c2c1)[C@H](CO)N(C(=O)C1CCC1)CC31CCN(Cc2nccs2)CC1,-75,nt,-5
COc1ccc2c3c([nH]c2c1)[C@H](CO)N(C(=O)Cc1ccccc1)CC31CN(C(=O)Cc2ccccc2)C1,-83*,nt,1
O=C(NCC[C@@H]1CC[C@H](NS(=O)(=O)c2ccc(F)cc2)[C@@H](CO)O1)c1ccccc1F,-9,nt,0
CCC(=O)Nc1ccc2c(c1)OC[C@@H](C)N(C(=O)CN(C)C)C[C@H](C)[C@@H](OC)CN(C)C2=O,20,-15,nt
C[C@@H]1CCCCO[C@H](CN(C)S(=O)(=O)c2ccccc2)[C@@H](C)CN([C@H](C)CO)C(=O)c2cc(NS(=O)(=O)c3ccc(F)cc3)ccc2O1,-41,14,-10
C[C@H]1CCCCO[C@@H](CN(C)C(=O)Nc2ccccc2)[C@@H](C)CN([C@@H](C)CO)C(=O)c2cc(NS(=O)(=O)c3cn(C)cn3)ccc2O1,7,-11,2
C[C@@H]1CN([C@@H](C)CO)C(=O)c2cccc(NC(=O)c3nc4ccccc4s3)c2O[C@H]1CN(C)C(=O)Nc1ccc2c(c1)OCO2,-90*,49,nt
COc1ccccc1-c1ccc(C2[C@@H]3CN(Cc4cccc(F)c4)C[C@H]2N3)cc1 (some centres undefined),-36,nt,-90*!
